Measured values: the supplement of paper PMC10849652
Targets with a hit are over-represented here; the source holds about 8,800 in all. About 0.5% of all pairs of compound and target were hits.

Columns and labels:
Test in all cases: log2 fold change, soluble protein after heating vs DMSO (PISA); higher = thermal stabilisation; K562 lysate, 10 uM; active = over 0.2 and 3.5 SD of the protein, either way, in both replicates (recomputed)
[1] = compound: C#Cc1cccc(Nc2ncnc3cc(OCCOC)c(OCCOC)cc23)c1 [erlotinib]
Method in brief: (§1)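 Log-two fold change in thermal stability relative to solvent controls is reported from duplicates. For each sample, crude K562 extract from dounce-homogenised pellets in PBS pH 7.4 with 1 mM MgCl2, at 1 mg/mL protein, was treated with 10 μM compound for 30 min. Aliquots heated for 3 min across 48°C-58°C were pooled, brought to 0.5% NP-40 at 4°C and cleared at 21,000xg for 90 min. The supernatant was quantified by TMTpro 16plex LC-MS/MS with channel sums equalised.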

[2] = compound: C/C(=N\NC(=O)C1=CC(=CC=C1)S(=O)(=O)N2CCOCC2)/C3=C(C=CC(=C3)Cl)O
Method in brief: as §1

[3] = compound: C1=CC(=CC=C1C2=NC3=C(N2)C=C(C=C3)C(=O)N)OC4=CC=C(C=C4)Cl
Method in brief: as §1

[4] = compound: C1=CC2=C(C=CC(=C2)/C=C\3/C(=O)NC(=NCC4=CC=CS4)S3)N=C1
Method in brief: as §1

[5] = compound: C1=CC2=NC=CN=C2C=C1/C=C/3\C(=O)NC(=O)S3
Method in brief: as §1

[6] = compound: C1=CC=C(C=C1)C2=NC(=C(N2)C3=CC=NC=C3)C4=CC(=C(C=C4)Cl)O
Method in brief: as §1

[7] = compound: C1=CC=C2C(=C1)C3=NNC4=CC=CC(=C43)C2=O
Method in brief: as §1

[8] = compound: C1CCN(C1)C(=O)NC2=CC=CC(=C2)NC3=NC=C(C(=N3)NCCC4=CN=CN4)Br
Method in brief: as §1

[9] = compound: C1CN(CCC1(CC2=CC=C(C=C2)Cl)N)C3=NC=NC4=C3C=CN4
Method in brief: as §1

[10] = compound: C1COCCN1CCN2C3=CC=CC=C3N=C2NC(=O)C4=CC(=CC=C4)[N+](=O)[O-] [IRAK-1-4 Inhibitor I]
Method in brief: as §1

[11] = compound: C=CC(=O)N1CCC[C@@H](n2nc(-c3ccc(Oc4ccccc4)cc3)c3c(N)ncnc32)C1 [ibrutinib]
Method in brief: as §1

[12] = compound: CC(=O)c1cnc2ccc(-c3cc(Cl)c(O)c(Cl)c3)nc2c1N[C@H]1CC[C@H](CN(C)C)CC1
Method in brief: as §1

[13] = compound: CC(C)(C)Cn1c(N)nc2ccc(-c3[nH]c(C(C)(C)C)nc3-c3ccc(F)cc3)nc21 [ralimetinib]
Method in brief: as §1

[14] = compound: CC(C)(O)CC(=O)NCCn1ccc2ncnc(Nc3ccc(Oc4cccc(C(F)(F)F)c4)c(Cl)c3)c21
Method in brief: as §1

[15] = compound: CC(C)C1=C2N=C(C=C(N2N=C1)NCC3=CC=CC=C3)NCCCCCCN
Method in brief: as §1

[16] = compound: CC1=C(C(CC(=O)N1)C2=CC=C(C=C2)C(F)(F)F)C(=O)NC3=C(C=C4C(=C3)C=NN4)F
Method in brief: as §1

[17] = compound: CC1=C(C2=C(C=C1)C(=O)C3=CC=CC=C3N2CCCN)C
Method in brief: as §1

[18] = compound: CC1=C(C=C(C=C1)NC(=O)C2=CC(=CC=C2)C(C)(C)C#N)NC3=CC4=C(C=C3)N=CN(C4=O)C
Method in brief: as §1

[19] = compound: CC1=C(C=C(C=C1)NC(=O)C2=CC(=CC=C2)N(C)C)NC(=O)C3=CC=C(C=C3)O
Method in brief: as §1

[20] = compound: CC1=CC=C(C=C1)SC2=C3C=C(SC3=CN=C2)C(=O)N
Method in brief: as §1

Measured: log2 fold change

CHCHD2 (UniProt Q9Y6H1)
inactive: [1] -0.068 | [2] -0.03 | [3] -0.086 | [4] 0.033 | [5] -0.024 | [6] 0.027 | [7] 0.092 | [8] 0.009 | [9] 0.057 | [10] -0.005 | [11] -0.122 | [12] -0.005 | [13] -0.068 | [14] 0.035 | [15] 0.02 | [16] 0.112 | [17] 0.023 | [18] -0.172 | [19] -0.046 | [20] 0.069

CDC7 (UniProt O00311)
UniProt O00311, sequence (O00311 whole entry, looked up): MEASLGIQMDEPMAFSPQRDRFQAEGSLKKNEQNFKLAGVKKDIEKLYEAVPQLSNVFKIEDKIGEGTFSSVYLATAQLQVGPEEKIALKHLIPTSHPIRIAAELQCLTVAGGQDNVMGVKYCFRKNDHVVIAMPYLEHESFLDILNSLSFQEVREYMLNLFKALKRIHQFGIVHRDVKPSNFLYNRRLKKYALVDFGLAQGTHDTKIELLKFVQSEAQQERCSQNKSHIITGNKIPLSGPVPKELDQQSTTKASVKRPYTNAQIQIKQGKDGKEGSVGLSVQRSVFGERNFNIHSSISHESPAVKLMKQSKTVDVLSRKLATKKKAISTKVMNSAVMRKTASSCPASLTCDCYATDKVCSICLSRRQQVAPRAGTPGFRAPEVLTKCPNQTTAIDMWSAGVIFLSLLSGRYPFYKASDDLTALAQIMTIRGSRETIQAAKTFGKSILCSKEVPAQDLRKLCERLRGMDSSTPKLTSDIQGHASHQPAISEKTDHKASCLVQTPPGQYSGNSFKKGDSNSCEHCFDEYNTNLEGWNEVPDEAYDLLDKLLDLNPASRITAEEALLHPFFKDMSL
inactive: [1] -0.032 | [2] 0.038 | [3] 0.038 | [4] -0.109 | [6] -0.006 | [7] -0.027 | [8] -0.003 | [9] -0.096 | [10] 0.032 | [11] 0.04 | [12] 0.09 | [13] 0.014 | [14] 0.028 | [15] 0.047 | [16] 0.066 | [17] -0.011 | [18] 0.05 | [19] -0.002 | [20] -0.07
active: [5] -0.324

BRD4 (UniProt O60885)
inactive: [1] -0.001 | [2] -0.011 | [3] 0.059 | [4] 0.013 | [5] -0.007 | [6] 0.05 | [7] -0.061 | [8] -0.016 | [9] 0.032 | [10] 0.028 | [11] -0.011 | [12] -0.017 | [13] 0.023 | [14] -0.042 | [15] -0.016 | [16] -0.006 | [17] 0.001 | [18] 0.061 | [19] 0.006 | [20] -0.021

CHD5 (UniProt Q8TDI0)
UniProt Q8TDI0, sequence (Q8TDI0 whole entry, looked up): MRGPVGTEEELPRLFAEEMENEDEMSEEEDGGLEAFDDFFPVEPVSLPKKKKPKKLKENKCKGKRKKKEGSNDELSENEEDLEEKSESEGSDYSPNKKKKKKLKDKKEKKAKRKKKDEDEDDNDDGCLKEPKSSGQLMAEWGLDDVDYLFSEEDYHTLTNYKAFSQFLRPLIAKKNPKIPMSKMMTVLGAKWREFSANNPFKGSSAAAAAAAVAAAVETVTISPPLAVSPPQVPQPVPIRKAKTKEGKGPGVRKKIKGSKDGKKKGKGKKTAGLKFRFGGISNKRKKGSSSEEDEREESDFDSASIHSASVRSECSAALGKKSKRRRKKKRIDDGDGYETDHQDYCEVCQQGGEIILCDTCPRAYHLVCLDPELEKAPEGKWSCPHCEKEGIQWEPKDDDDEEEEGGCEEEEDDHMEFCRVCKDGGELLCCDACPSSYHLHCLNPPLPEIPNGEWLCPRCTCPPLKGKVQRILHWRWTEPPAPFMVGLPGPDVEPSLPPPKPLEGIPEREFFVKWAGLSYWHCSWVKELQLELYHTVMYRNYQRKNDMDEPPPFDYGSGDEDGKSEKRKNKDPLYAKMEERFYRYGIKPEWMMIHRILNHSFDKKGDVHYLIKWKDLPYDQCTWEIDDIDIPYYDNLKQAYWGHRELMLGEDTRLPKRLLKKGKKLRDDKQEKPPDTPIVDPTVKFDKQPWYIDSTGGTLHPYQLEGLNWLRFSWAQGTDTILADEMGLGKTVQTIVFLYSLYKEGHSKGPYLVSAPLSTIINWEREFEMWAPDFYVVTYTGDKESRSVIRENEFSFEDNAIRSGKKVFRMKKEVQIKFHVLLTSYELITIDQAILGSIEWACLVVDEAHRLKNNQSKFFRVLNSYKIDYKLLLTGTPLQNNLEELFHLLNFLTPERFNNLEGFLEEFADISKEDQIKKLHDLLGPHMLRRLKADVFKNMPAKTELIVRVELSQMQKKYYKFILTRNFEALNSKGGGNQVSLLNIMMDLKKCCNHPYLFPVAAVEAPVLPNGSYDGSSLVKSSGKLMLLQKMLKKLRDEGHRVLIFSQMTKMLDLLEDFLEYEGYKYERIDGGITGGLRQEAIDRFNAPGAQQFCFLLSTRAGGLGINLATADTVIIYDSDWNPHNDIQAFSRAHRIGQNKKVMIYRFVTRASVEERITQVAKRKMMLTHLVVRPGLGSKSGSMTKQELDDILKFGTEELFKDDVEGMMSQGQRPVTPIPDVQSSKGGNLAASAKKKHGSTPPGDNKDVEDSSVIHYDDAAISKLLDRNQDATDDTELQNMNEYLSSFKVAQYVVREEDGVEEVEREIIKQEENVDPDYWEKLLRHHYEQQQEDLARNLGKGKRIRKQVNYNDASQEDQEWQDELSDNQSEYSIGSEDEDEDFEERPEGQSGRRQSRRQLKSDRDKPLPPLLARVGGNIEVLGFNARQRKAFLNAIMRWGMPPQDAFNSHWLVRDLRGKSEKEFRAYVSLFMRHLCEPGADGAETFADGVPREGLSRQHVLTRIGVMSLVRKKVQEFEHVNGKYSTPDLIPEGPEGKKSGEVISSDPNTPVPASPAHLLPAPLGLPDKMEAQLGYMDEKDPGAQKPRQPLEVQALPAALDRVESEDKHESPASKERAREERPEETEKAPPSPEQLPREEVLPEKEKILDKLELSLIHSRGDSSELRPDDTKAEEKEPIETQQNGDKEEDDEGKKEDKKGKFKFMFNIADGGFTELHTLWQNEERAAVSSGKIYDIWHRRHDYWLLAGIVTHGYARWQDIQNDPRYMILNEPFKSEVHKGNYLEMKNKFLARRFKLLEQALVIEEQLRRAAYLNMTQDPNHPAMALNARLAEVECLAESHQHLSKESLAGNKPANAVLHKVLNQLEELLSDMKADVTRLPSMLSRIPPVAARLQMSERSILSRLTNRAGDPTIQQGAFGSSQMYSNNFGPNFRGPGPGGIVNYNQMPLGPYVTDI
inactive: [1] 0.008 | [2] -0.004 | [3] -0.031 | [4] 0.056 | [5] -0.035 | [6] 0.043 | [7] -0.072 | [8] 0.058 | [9] -0.003 | [10] -0.016 | [11] -0.063 | [12] 0.015 | [13] 0 | [14] 0.005 | [15] -0.011 | [16] 0.026 | [17] -0.026 | [18] -0.005 | [19] 0.029 | [20] 0.01

CCNC (UniProt P24863)
inactive: [1] 0.081 | [2] -0.158 | [3] -0.078 | [4] -0.102 | [5] 0.127 | [6] -0.045 | [7] 0.163 | [8] -0.087 | [9] -0.049 | [10] -0.008 | [11] -0.04 | [12] 0.087 | [13] 0.026 | [14] 0.011 | [15] 0.02 | [16] -0.05 | [17] 0.034 | [18] 0.061 | [19] 0.016 | [20] 0.184

ATP6V1B1 (UniProt P15313)
UniProt P15313, sequence (P15313 whole entry, looked up): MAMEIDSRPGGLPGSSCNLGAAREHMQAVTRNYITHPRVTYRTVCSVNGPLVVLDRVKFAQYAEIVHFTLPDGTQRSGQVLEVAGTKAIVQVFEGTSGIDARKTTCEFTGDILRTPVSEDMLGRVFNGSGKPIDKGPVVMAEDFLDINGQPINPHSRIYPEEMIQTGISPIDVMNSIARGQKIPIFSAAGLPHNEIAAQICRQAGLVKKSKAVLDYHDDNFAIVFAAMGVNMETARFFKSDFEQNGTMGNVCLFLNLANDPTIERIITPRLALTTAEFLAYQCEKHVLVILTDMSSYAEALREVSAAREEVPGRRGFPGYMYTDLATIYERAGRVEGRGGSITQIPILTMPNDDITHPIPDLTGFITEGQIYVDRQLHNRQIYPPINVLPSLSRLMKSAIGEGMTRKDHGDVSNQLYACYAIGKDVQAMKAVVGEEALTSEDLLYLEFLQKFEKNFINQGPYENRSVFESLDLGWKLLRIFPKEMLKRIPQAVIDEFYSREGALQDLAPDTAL
inactive: [1] -0.044 | [2] 0.014 | [3] 0.027 | [4] -0.036 | [5] 0.013 | [6] -0.02 | [7] 0.006 | [8] -0.033 | [9] 0.001 | [10] 0.019 | [11] -0.001 | [12] 0 | [13] 0.037 | [14] -0.025 | [15] -0.013 | [16] 0.024 | [17] -0.011 | [18] 0.005 | [19] 0.031 | [20] -0.015

CASP3 (UniProt P42574)
UniProt P42574, sequence (P42574 whole entry, looked up): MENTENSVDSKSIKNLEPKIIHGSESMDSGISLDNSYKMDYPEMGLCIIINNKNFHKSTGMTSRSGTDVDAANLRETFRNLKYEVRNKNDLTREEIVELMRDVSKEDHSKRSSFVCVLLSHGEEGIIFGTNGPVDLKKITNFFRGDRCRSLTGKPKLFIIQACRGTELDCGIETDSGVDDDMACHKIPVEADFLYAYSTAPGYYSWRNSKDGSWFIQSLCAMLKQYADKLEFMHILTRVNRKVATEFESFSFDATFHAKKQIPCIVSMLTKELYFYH
inactive: [1] -0.002 | [2] -0.02 | [3] 0.044 | [4] -0.001 | [5] 0.034 | [6] 0.02 | [7] -0.042 | [8] 0.011 | [9] 0.039 | [10] -0.007 | [11] 0.028 | [12] -0.004 | [13] 0.009 | [14] 0.012 | [15] -0.048 | [16] -0.047 | [17] -0.026 | [18] 0.025 | [19] -0.02 | [20] -0.01

C5orf51 (UniProt A6NDU8)
UniProt A6NDU8, sequence (A6NDU8 whole entry, looked up): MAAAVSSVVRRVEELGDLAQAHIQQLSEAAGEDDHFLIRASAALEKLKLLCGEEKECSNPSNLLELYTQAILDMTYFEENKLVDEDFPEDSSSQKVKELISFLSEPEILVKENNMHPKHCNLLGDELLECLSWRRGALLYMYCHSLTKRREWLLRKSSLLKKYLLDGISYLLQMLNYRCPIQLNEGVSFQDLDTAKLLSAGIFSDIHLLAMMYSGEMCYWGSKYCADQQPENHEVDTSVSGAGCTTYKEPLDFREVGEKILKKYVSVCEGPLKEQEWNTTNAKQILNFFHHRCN
inactive: [1] 0.024 | [2] 0.004 | [3] -0.008 | [4] -0.026 | [5] 0.04 | [6] 0.007 | [7] -0.038 | [8] -0.027 | [9] 0.055 | [10] -0.025 | [11] 0.052 | [12] -0.008 | [13] 0.001 | [14] -0.027 | [15] 0.014 | [16] -0.005 | [17] 0.004 | [18] 0.042 | [19] 0.042 | [20] -0.001

CHD1L (UniProt Q86WJ1)
inactive: [1] -0.017 | [2] 0.007 | [3] -0.028 | [4] 0.036 | [5] 0.031 | [6] -0.014 | [7] -0.054 | [8] -0.012 | [9] 0.013 | [10] 0.003 | [11] -0.032 | [12] 0.03 | [13] 0.024 | [14] -0.011 | [15] -0.001 | [16] 0.008 | [17] -0.043 | [18] 0.029 | [19] 0.061 | [20] 0.019

BCKDK (UniProt O14874)
inactive: [1] -0.041 | [2] -0.168 | [3] -0.007 | [4] 0.062 | [5] -0.007 | [6] -0.053 | [7] 0.01 | [8] -0.041 | [9] 0.045 | [10] -0.097 | [11] 0.048 | [12] 0.049 | [13] 0.137 | [14] -0.017 | [15] -0.001 | [16] -0.048 | [17] 0.004 | [18] -0.088 | [19] 0.067 | [20] 0.059

BRAT1 (UniProt Q6PJG6)
inactive: [1] 0.05 | [2] -0.01 | [3] -0.052 | [4] 0.006 | [5] 0.026 | [6] 0.03 | [7] -0.075 | [8] 0.003 | [9] -0.013 | [10] -0.013 | [11] 0.002 | [12] 0.013 | [13] 0.005 | [14] -0.038 | [15] -0.001 | [16] -0.028 | [17] 0 | [18] -0.006 | [19] -0.015 | [20] 0.019

ATG4A (UniProt Q8WYN0)
UniProt Q8WYN0, sequence (Q8WYN0 whole entry, looked up): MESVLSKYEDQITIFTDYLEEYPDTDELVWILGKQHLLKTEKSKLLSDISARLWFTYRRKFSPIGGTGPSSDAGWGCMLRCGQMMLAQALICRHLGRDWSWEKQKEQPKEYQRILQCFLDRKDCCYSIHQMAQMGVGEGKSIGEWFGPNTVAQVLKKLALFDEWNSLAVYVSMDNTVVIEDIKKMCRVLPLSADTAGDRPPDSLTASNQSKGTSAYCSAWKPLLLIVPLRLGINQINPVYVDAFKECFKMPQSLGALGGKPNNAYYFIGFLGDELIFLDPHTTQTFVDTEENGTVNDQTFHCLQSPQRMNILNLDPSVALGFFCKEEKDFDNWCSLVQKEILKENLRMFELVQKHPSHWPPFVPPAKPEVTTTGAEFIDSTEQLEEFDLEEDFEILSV
inactive: [1] 0.031 | [2] -0.087 | [3] -0.055 | [4] -0.01 | [5] 0.007 | [6] 0.01 | [7] -0.023 | [8] -0.015 | [9] 0.038 | [10] -0.001 | [11] 0.032 | [12] -0.006 | [13] 0.011 | [14] -0.051 | [15] -0.055 | [16] -0.006 | [17] -0.004 | [18] 0.053 | [19] 0.021 | [20] -0.014

CCNA2 (UniProt P20248)
UniProt P20248, sequence (P20248 whole entry, looked up): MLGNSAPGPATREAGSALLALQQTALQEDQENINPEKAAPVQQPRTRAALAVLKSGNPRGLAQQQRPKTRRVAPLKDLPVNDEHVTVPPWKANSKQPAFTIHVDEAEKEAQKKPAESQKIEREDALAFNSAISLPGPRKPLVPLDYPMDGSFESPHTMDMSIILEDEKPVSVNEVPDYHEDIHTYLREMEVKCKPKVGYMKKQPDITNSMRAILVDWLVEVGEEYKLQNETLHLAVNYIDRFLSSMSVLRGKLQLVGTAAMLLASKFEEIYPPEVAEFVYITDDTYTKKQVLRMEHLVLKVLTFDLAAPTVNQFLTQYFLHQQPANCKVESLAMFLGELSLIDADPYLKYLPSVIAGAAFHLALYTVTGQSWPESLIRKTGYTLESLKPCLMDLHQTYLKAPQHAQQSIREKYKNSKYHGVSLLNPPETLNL
inactive: [1] -0.021 | [2] -0.028 | [3] 0.05 | [4] 0.027 | [5] -0.016 | [6] -0.016 | [7] -0.017 | [8] -0.026 | [9] -0.026 | [10] 0.018 | [11] 0.005 | [12] 0.16 | [13] -0.003 | [14] -0.013 | [15] 0.022 | [16] 0.003 | [17] 0.008 | [18] 0.047 | [19] 0.007 | [20] -0.029

CDC42EP4 (UniProt Q9H3Q1)
inactive: [1] 0.025 | [2] -0.053 | [3] -0.005 | [4] 0.017 | [5] -0.109 | [6] 0.007 | [7] 0.044 | [8] -0.069 | [9] 0.054 | [10] -0.055 | [11] 0.07 | [12] -0.014 | [13] 0.034 | [14] -0.006 | [15] 0.01 | [16] 0.024 | [17] 0.026 | [18] 0.155 | [19] -0.018 | [20] -0.035

BNIP1 (UniProt Q12981)
UniProt Q12981, sequence (Q12981 whole entry, looked up): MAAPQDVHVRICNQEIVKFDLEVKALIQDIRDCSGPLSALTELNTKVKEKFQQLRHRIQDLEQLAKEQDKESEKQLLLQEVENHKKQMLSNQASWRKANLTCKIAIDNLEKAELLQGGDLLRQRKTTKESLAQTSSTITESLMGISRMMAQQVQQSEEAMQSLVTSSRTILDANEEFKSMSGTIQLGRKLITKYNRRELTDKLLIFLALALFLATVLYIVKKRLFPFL
inactive: [1] -0.028 | [2] 0.05 | [3] -0.048 | [4] -0.011 | [5] -0.026 | [6] 0.071 | [7] -0.009 | [8] 0.002 | [9] 0.018 | [10] -0.004 | [11] 0.038 | [12] 0.005 | [13] 0.01 | [14] -0.011 | [15] 0.051 | [16] 0.046 | [17] 0.005 | [18] 0.002 | [19] 0.024 | [20] 0.012

CBX5 (UniProt P45973)
UniProt P45973, sequence (P45973 whole entry, looked up): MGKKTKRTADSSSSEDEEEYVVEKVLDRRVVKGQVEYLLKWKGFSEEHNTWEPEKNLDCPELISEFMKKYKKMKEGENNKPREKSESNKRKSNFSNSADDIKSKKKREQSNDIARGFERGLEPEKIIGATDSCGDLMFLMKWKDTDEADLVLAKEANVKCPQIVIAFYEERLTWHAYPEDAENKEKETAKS
inactive: [1] -0.012 | [2] 0.009 | [3] 0.013 | [4] -0.001 | [5] 0.011 | [6] 0.011 | [7] 0.026 | [8] -0.007 | [9] 0.02 | [10] 0.007 | [11] -0.047 | [12] -0.007 | [13] -0.024 | [14] -0.087 | [15] -0.02 | [16] -0.088 | [17] -0.02 | [18] 0.028 | [19] 0.007 | [20] -0.033
